40 sequences from the supplement of paper PMC6555819 can be followed below.

In the assay the test system is RARb homodimer (NR concentration 270 nM). The assay can be described thus: PBM binding z-score (relative to random genomic background probes); higher = stronger binding; sequences stand for … in GC…GCGATTGACAGCGTAGAATGAAGG
In outline:
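The probes on custom Agilent 4×180K protein-binding microarrays were double-stranded, with 34-nt variable regions bearing direct-repeat seeds, single-nucleotide variants, half-site ablations and random human genomic background sequences. Incubation lasted 1 h with ligand-free nuclear receptor dimers in PBS pH 7.4, 2% milk, 0.02% Triton X-100, 1 mM DTT, 0.2 mg/mL BSA and 0.4 mg/ml salmon testes DNA. Antibodies against each partner (one per run) detected bound dimers, and fluorescence scans were regression-normalized. Binding z-scores take the random background probes as reference.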
AGTCAAAGTTCACTAGGTAACGTTAGATTCAGCT came in with a PBM binding z-score of 3.56. Next, ACTAGCAGGCCTAGGGTCACTCAAGATTAGTCCG: 2.83; TCTGCTAGGTCAACGATGGTCAGCTCATCTGCTA: 3.24. For ATCTCTAGGTAACCAAGTTTAGTGAATGCCGAAC the value was 0.287; for CCTACTGGGCAATCAGGTCATTGATATCAACGTT, 2.16. Next, CGAACTAGGTCATTGACAGGTCAGTGAATAGTAA: 4.18. TCTTGTAGATCAATCAGGTTAAGAAAGCCTGAGT gave a PBM binding z-score of 0.194.

Regarding CGAACTAGGCCATCCAGGACAGTGAATACATTGA, the PBM binding z-score came to 0.41. CATACAGGGTCAGCTAGGCCAGAGTGGGGACGGC came in with a PBM binding z-score of 3.76. Next, CCTAGTTGATCAGGAGGTCACACACCGGATATGA: 3.89; AGAACGAGGGCAATGAGATGATAGCACGGGTGGC: 0.913. Next, AGAATGAGGTTATTCAGATCAGGGAATTGCGGTC: 0.905; ATCTCTAGGTAAAGTTCCGTGAAAGATCGATAGA: -0.0472; CTCGAAAGGTCGTGCTCAGGTGAGCATACCAAAC: 2.63. For CGTACTAGGTCATCCAGGACAGTGAATACATTGA the value was 3.35; for CAGCCTAGGTCAGGGCCAGGATAGGAGGAACGTT, 2.32; for GATACAGGGTCAGCTAGAGGCCTGAGTATGGAAA, 2.73. For the sequence CCGATTAGGTTATGGGGCATTCAGGCAACGGTGA, the PBM binding z-score turned out to be 1.11. Next, ATCACTAGGTAACAAGTTCAGTGAAAGAGAGGAC: 1.82. ATCTCTAGCTAAAGTTCAGTGAAAGATCGATAGA came in with a PBM binding z-score of 2.45. In turn, AGAATGTGGTTACCAAAGATCAGGGAAACGCTTG gave a PBM binding z-score of -0.487.

GCTAGCAGGCCATTTGGATCACTCAATGACGGGC registered a PBM binding z-score of -0.535. For ATCGAAAGGTCGAGGTGAGTATTGAGAAAGGGAA, the PBM binding z-score is 3.11. Turning to GCGACTGGGGCATCAGCAGGTTACAATAACTTAA, the PBM binding z-score came out at 0.719. On to ATCGAAAGGTCGTGCGGTGAGTATACAGAAAGGC, for which the PBM binding z-score worked out at 2.65.

ATATGTAGATTAGCTGGGGTCATTCAGACTAGGC had a PBM binding z-score of 3.49.

For the sequence ACTGTTAGTTGAGACGAGGGCAACCGATAGGTTG, the PBM binding z-score was 1.26. Next, TAGCCTAGGTCATGCGGGCTAGTATAGTGTCGGC: 2.99; ATCACTAGGTAAAGTTCAGTGAAAGATCGATAGA: 2.57.

TCATATAGGTAAAAGGTGTAAGTCGGTGTGGTAA had a PBM binding z-score of 0.36. The sequence CCGAATGGGGCAAGGTTACCATAACGCACAGCCA showed a PBM binding z-score of 1.24. Consider ATCTCTAGGTAACAAGTTCACTGAAAGAGAGGAC, for which the PBM binding z-score amounted to 2.61. GCGACTCGGGCAAAGCAGGTTACCATAAGGTTGG: the PBM binding z-score turned out to be 0.473. For ATCGAAAGGTCGAGATGAGTATAGAGAAAGGGAA the value was 1.97. ATATGTAGGTTAAGGGTCATTCGGGTTGGTTCGC returned a PBM binding z-score of 3.7. For AGAATGAGGTTATACGTAGATCAGGTAAGAAAGT the value was 1.16; for GCTTACGGGTCAAGGGTTATAGCATGAATAGAAT, 3.07. AATCCAGGGTCACTAGGCCAGAGTAGGTACGAAT: the PBM binding z-score amounted to 3.4.

Consider ATCTCTAGGTCAAGTTCAGTGAAAGATCGATAGA, for which the PBM binding z-score was 3.89. As for GCTTGTAGATCAAGGTCAAGAAAGACTAAGCTAA, the PBM binding z-score was found to be 3.18.
